Measurements: PubChem BioAssay (NCATS)
Records with an inconclusive call do not appear. A call without a number means that no potency is given here. Active and inactive are the calls of the source. Calls come from the whole dose curve; as a rule, active = well fitted inhibition curve with a large enough effect; inconclusive = small, poorly fitted or top-dose-only effect; inactive = flat fitted curve, though single readings scatter.
Potency is the fitted concentration of half-maximal effect.

What follows are molecules tested on CP252 (assay: qHTS profiling for inhibitors of Plasmodium falciparum proliferation (AID 504749; note: nearly all actives have a fitted effect of over 60% in size)). Details: P. falciparum in erythrocytes, SYBR Green DNA, 72 h; series mostly up to 28.7 µM.
Outline: (§1)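 Readout was DNA-dye fluorescence from lysed cultures, ex 485/em 535 nm. Parasitized red cells had grown 72 h with compound; data scaled between 0.29 uM artemisinin and DMSO wells and corrected using vehicle-only plates.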
`COC(=O)Nc1nc2ccc(C(=O)c3cccs3)cc2[nH]1` was tested, and the Potency was “inactive”. In the case of `Clc1ccccc1C(c1ccccc1)(c1ccccc1)n1ccnc1`, the Potency is reported as 0.891 µM (active). In the case of `Cc1cn([C@H]2C=C[C@@H](CO)O2)c(=O)[nH]c1=O`, the Potency is reported as “inactive”. With `CCOC(=O)c1ncn2c1CN(C)C(=O)c1cc(F)ccc1-2` the Potency was “inactive”. For `CCC1(c2ccccc2)C(=O)NCNC1=O`, the Potency was “inactive”. For `CN(C)CCC=C1c2ccccc2C=Cc2ccccc21`, the Potency was “inactive”. For `CCCCc1oc2ccccc2c1C(=O)c1cc(I)c(OCCN(CC)CC)c(I)c1`, the Potency was 11.2 µM (active). With `O=C1c2c(O)ccc(O)c2C(=O)c2c(NCCNCCO)ccc(NCCNCCO)c21` the Potency was 3.16 µM (active). With `CN(Cc1cnc2nc(N)nc(N)c2n1)c1ccc(C(=O)N[C@@H](CCC(=O)O)C(=O)O)cc1` the Potency was “inactive”. For `CC(C)NCC(O)COc1ccc(CCOCC2CC2)cc1` (stereo not drawn), the Potency was “inactive”. In the case of `Nc1nc2c(ncn2COC(CO)CO)c(=O)[nH]1`, the Potency is reported as “inactive”. For `COc1ccc(CCN(C)CCCC(C#N)(c2ccc(OC)c(OC)c2)C(C)C)cc1OC` (stereo not drawn), the Potency was “inactive”. For `CN1CCC(=C2c3ccccc3CC(=O)c3sccc32)CC1`, the Potency was “inactive”. In the case of `OCCN1CCN(CCCN2c3ccccc3Sc3ccc(C(F)(F)F)cc32)CC1`, the Potency is reported as 10 µM (active). With `Clc1ccc(C(c2ccccc2Cl)C(Cl)Cl)cc1` (stereo not drawn) the Potency was “inactive”. `COc1nc(C)nc(Cl)c1NC1=NCCN1` was tested, and the Potency was “inactive”. `CC(COc1ccccc1)N(CCCl)Cc1ccccc1` (stereo not drawn) was tested, and the Potency was “inactive”. `CC(C)(Oc1ccc(C2CC2(Cl)Cl)cc1)C(=O)O` (stereo not drawn) was tested, and the Potency was “inactive”. For `NC12CC3CC(CC(C3)C1)C2`, the Potency was “inactive”. For `CN(C)C(=N)N=C(N)N`, the Potency was “inactive”. With `CC12CC3CC(C)(C1)CC(N)(C3)C2` the Potency was “inactive”. In the case of `CN(C)CCCN1c2ccccc2CCc2ccc(Cl)cc21`, the Potency is reported as “inactive”. In the case of `CC(C)NCC(O)c1ccc(O)c(O)c1` (stereo not drawn), the Potency is reported as “inactive”. `Nc1c2c(nc3ccccc13)CCCC2` was tested, and the Potency was “inactive”. With `CNCCCC12CCC(c3ccccc31)c1ccccc12` the Potency was “inactive”. For `CC(=O)OCC(CCn1cnc2cnc(N)nc21)COC(C)=O`, the Potency was “inactive”. With `CCOC(=O)Nc1ccc(NCc2ccc(F)cc2)nc1N` the Potency was 8.91 µM (active).

The molecules below were run on CP256 in the same assay as above. Details: P. falciparum in erythrocytes, SYBR Green DNA, 72 h; series mostly up to 28.7 µM.
Outline: as §1
`COC(=O)Nc1nc2ccc(C(=O)c3cccs3)cc2[nH]1` was tested, and the Potency was “inactive”. `Clc1ccccc1C(c1ccccc1)(c1ccccc1)n1ccnc1` was tested, and the Potency was 2 µM (active). With `Cc1cn([C@H]2C=C[C@@H](CO)O2)c(=O)[nH]c1=O` the Potency was “inactive”. In the case of `CCOC(=O)c1ncn2c1CN(C)C(=O)c1cc(F)ccc1-2`, the Potency is reported as “inactive”. With `CCC1(c2ccccc2)C(=O)NCNC1=O` the Potency was “inactive”. In the case of `CCCCc1oc2ccccc2c1C(=O)c1cc(I)c(OCCN(CC)CC)c(I)c1`, the Potency is reported as 12.6 µM (active). For `CC(C)NCC(O)COc1ccc(CCOCC2CC2)cc1` (stereo not drawn), the Potency was “inactive”. `Nc1nc2c(ncn2COC(CO)CO)c(=O)[nH]1` was tested, and the Potency was “inactive”. In the case of `COc1ccc(CCN(C)CCCC(C#N)(c2ccc(OC)c(OC)c2)C(C)C)cc1OC` (stereo not drawn), the Potency is reported as “inactive”. `OCCN1CCN(CCCN2c3ccccc3Sc3ccc(C(F)(F)F)cc32)CC1` was tested, and the Potency was 3.16 µM (active). `Clc1ccc(C(c2ccccc2Cl)C(Cl)Cl)cc1` (stereo not drawn) was tested, and the Potency was “inactive”. With `COc1nc(C)nc(Cl)c1NC1=NCCN1` the Potency was “inactive”. For `CC(COc1ccccc1)N(CCCl)Cc1ccccc1` (stereo not drawn), the Potency was “inactive”. With `CC(C)(Oc1ccc(C2CC2(Cl)Cl)cc1)C(=O)O` (stereo not drawn) the Potency was “inactive”. `COc1ccccc1OCCNCC(O)COc1cccc2[nH]c3ccccc3c12` (stereo not drawn) was tested, and the Potency was 11.2 µM (active). In the case of `CN(C)C(=N)N=C(N)N`, the Potency is reported as “inactive”. In the case of `CC12CC3CC(C)(C1)CC(N)(C3)C2`, the Potency is reported as “inactive”. With `CC(C)NCC(O)c1ccc(O)c(O)c1` (stereo not drawn) the Potency was “inactive”. For `CNCCCC12CCC(c3ccccc31)c1ccccc12`, the Potency was “inactive”. With `CC(=O)OCC(CCn1cnc2cnc(N)nc21)COC(C)=O` the Potency was “inactive”. With `CCOC(=O)Nc1ccc(NCc2ccc(F)cc2)nc1N` the Potency was 10 µM (active).

Each molecule was assayed on CP260 in the same assay as above. Details: P. falciparum in erythrocytes, SYBR Green DNA, 72 h; series mostly up to 28.7 µM.
Outline: as §1
`Clc1ccccc1C(c1ccccc1)(c1ccccc1)n1ccnc1` was tested, and the Potency was 1.41 µM (active). In the case of `Cc1cn([C@H]2C=C[C@@H](CO)O2)c(=O)[nH]c1=O`, the Potency is reported as “inactive”. With `CCOC(=O)c1ncn2c1CN(C)C(=O)c1cc(F)ccc1-2` the Potency was “inactive”. `CN(C)CCC=C1c2ccccc2C=Cc2ccccc21` was tested, and the Potency was “inactive”. With `CCCCc1oc2ccccc2c1C(=O)c1cc(I)c(OCCN(CC)CC)c(I)c1` the Potency was 3.98 µM (active). For `CN(C)CCOC(c1ccccc1)c1ccccc1`, the Potency was 5.62 µM (active). `O=C1c2c(O)ccc(O)c2C(=O)c2c(NCCNCCO)ccc(NCCNCCO)c21` was tested, and the Potency was 1 µM (active). `O=C(c1ccc(OCCN2CCCCC2)cc1)c1c(-c2ccc(O)cc2)sc2cc(O)ccc12` was tested, and the Potency was 3.16 µM (active). `CN(Cc1cnc2nc(N)nc(N)c2n1)c1ccc(C(=O)N[C@@H](CCC(=O)O)C(=O)O)cc1` was tested, and the Potency was 0.158 µM (active). `Nc1nc2c(ncn2COC(CO)CO)c(=O)[nH]1` was tested, and the Potency was “inactive”. For `O=C(Nc1ccc([N+](=O)[O-])cc1Cl)c1cc(Cl)ccc1O`, the Potency was 2.82 µM (active). `OCCN1CCN(CCCN2c3ccccc3Sc3ccc(C(F)(F)F)cc32)CC1` was tested, and the Potency was 7.94 µM (active). With `COc1nc(C)nc(Cl)c1NC1=NCCN1` the Potency was “inactive”. In the case of `CC(C)(Oc1ccc(C2CC2(Cl)Cl)cc1)C(=O)O` (stereo not drawn), the Potency is reported as “inactive”. `NC12CC3CC(CC(C3)C1)C2` was tested, and the Potency was “inactive”. For `CC[C@@]1(O)C(=O)OCc2c1cc1n(c2=O)Cc2cc3c(CN(C)C)c(O)ccc3nc2-1`, the Potency was 6.31 µM (active). For `CN(C)C(=N)N=C(N)N`, the Potency was “inactive”. With `CC(C)NCC(O)c1ccc(O)c(O)c1` (stereo not drawn) the Potency was “inactive”. With `CC(=O)OCC(CCn1cnc2cnc(N)nc21)COC(C)=O` the Potency was “inactive”. In the case of `CCOC(=O)Nc1ccc(NCc2ccc(F)cc2)nc1N`, the Potency is reported as 11.2 µM (active).
